Hits are enriched below; roughly 2% of the tested compounds scored in any of these assays.
TexasRed fluor: alters Texas Red total fluorescence, flagging assay interference | TRb/SRC2 Texas Red total fluorescence interference | Potency, µM (titrated, usually from 106 µM), inactives show at the top dose fluorescence change, negative = quenching | actives 0.29% (n = 280,000) | AID 1479; active means well fitted curve in either direction with a large enough effect; inconclusive means small, poorly fitted or top-dose-only effect; further: potency means the concentration at half of the fitted maximal effect; on the % scale 0 is the no-effect control and ±100 the full control effect
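Human TRb ligand-binding domain at 0.6 uM with 20 nM Texas Red SRC2 peptide in Tris buffer containing 1 uM T3 and 5% DMSO, incubated with compound 5 h at ambient temperature. Total fluorescence (555/632 nm) calculated as parallel + 2 × perpendicular.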
FBPA coupling cs: inhibits coupling enzyme system, counter-screen for aldolase hits | coupling enzyme system counterscreen, AmpLite Red fluorescence | activity change, negative = inhibition, % at 58.2 µM, hits read low | AID 2472 | actives 0.67% (n = 290,000); in the data active means activity change below about -30%; further: on the % scale 0 is the no-effect control and ±100 the full control effect
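Final compound at 57.5 uM, incubated 10 min at RT with coupling enzyme reagent (glyceraldehyde-3-phosphate), then 20 min with substrate and AmpLite Red detection. Fluorescence read at 525/598 nm; tests interference with the coupling assay, not aldolase inhibition.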
HTT aggregate: mutant huntingtin aggregation inhibition; PC12 HttQ103-GFP aggregates, Acumen cytometry, 40 h; AID 1688; actives 1.1% (n = 220,000); Potency, µM (highest dose often 46.1 µM), for inactives: at the top dose activity change, negative = inhibition, actives largely listed as inhibitors; further: potency means the concentration at half of the fitted maximal effect; on the % scale 0 is the no-effect control and ±100 the full control effect; nearly all actives have a fitted effect of over 60% in size
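Read-out: GFP aggregate count by laser scanning cytometer (488 nm excitation, 500-530 nm emission, 1–25 µm objects >6 SD above background). Cells: PC12, inducible HTTex1-Q103-GFP, 100 nM tebufenozide; compounds titrated.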
KDM4E inh: JMJD2E (human) inhibition. Potency, µM (titrated, usually from 57.1 µM), without a hit: at the highest dose activity change, negative = inhibition, usual class: inhibitors. B2RXH2. actives 1.6% (n = 230,000). AID 2147. JMJD2E catalytic domain, FDH-coupled NADH fluorescence (FDH is formaldehyde dehydrogenase);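 further: potency means the concentration at half of the fitted maximal effect; 0% = wells with enzyme and -100% = buffer wells without enzyme; nearly all actives have a fitted effect of over 50% in size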
Target sequence (B2RXH2 1-337 limits assumed): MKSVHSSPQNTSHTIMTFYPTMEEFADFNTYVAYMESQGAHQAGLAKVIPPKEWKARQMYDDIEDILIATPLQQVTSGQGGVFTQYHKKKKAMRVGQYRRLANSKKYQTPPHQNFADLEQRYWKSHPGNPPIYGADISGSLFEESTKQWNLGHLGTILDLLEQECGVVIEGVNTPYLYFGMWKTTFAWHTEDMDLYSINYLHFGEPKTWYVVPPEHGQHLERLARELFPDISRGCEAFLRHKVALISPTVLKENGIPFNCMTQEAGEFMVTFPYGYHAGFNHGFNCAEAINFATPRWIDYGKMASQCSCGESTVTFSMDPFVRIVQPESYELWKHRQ
HTT cytoprotect: protects HTT-Q103 PC12 cells, measured by ATP; AID 1471; PC12 HTT-Q103 induced, cytoprotection, ATP luminescence, 40 h; actives 0.14% (n = 230,000); Potency, µM (doses to about 56.4 µM), without a hit: cytoprotection (ATP increase), actives largely listed as activators; further: potency means the concentration at half of the fitted maximal effect; % of control where 0% means no effect; nearly all actives have a fitted effect of over 45% in size
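Compounds were screened for protection of PC12 cells against cell death after tebufenozide induction (100 nM final) of mutant Huntingtin exon 1 (Q103) fused to GFP.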
TRb SRC2 PPI: disrupts binding of human TR beta to SRC2; P10828; TRbeta-SRC2 peptide binding, fluorescence polarization; receptor liganded with 1 µM T3; Potency, µM (series often up to 106 µM), for the others: at the highest dose activity change, negative = inhibition, actives largely listed as inhibitors; actives 0.065% (n = 280,000);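 further: potency means the concentration at half of the fitted maximal effect; plate controls were bound peptide for no effect and peptide without receptor for full effect; nearly all actives have a fitted effect of over 50% in size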
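Quantitative HTS by FP: 0.6 uM TRb LBD, 20 nM labeled SRC2 20-mer, 1 uM T3, 5% DMSO; 5 hr ambient incubation; % activity per concentration and potencies from concentration series.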
* = called active by the depositor; ? = inconclusive; . = not tested or not shown; [ ] = remark or other dose. Unless noted, the call rests on the fitted dose curve; in most records, active means well fitted curve in the direction sought with a large enough effect; inconclusive means small, poorly fitted or top-dose-only effect, or another doubt; inactive means no such curve, though single readings can be large; an effect the other way counts as inactive or inconclusive.

SMILES	TexasRed fluor	FBPA coupling cs	HTT aggregate	KDM4E inh	HTT cytoprotect	TRb SRC2 PPI
COc1ccc(OC)c(C2=Nn3c(nnc3-c3cccc(OC)c3OC)SC2)c1	-1%	0	.	.	.	2%
O=C(CP(=O)(c1ccccc1)c1ccccc1)N/N=C/c1cc(Br)cc(Br)c1O	0%	2	11µM*	?	?	-2%
Cc1nn(-c2ccccc2)c2c1C1(C(=O)N(C)c3ccccc31)C(C#N)=C(N)O2 (centres undefined)	-5%	-44*	5%	-11%	-12%	-1%
C=C(C)C(=O)OCC(CC)(COC(=O)C(=C)C)COC(=O)C(=C)C	-1%[201 µM]	.	.	.	.	8%[201 µM]
O=C(NNC1=C(C(=O)C(F)(F)F)CCC1)c1ccc(Br)cc1	2%	-2	11µM*	-12%	-58%	7%
CC(C)(C)OC(=O)N1CCC(c2c(C(=O)NC3CCCCC3)cnn2-c2cccc(F)c2)CC1	-1%	.	.	.	.	6%
Cc1csc2c(NC3CCN(Cc4ccccc4)CC3)ncnc12	0%	7	26%[9.22 µM]	-3%	5%[10 µM]	-2%
O=C(c1cccc(F)c1)N1CCC2(CC1)CN(c1ccccn1)C2	.	1	.	.	-13%	.
CCN(CC)c1cc(C)c2cc(NC(=O)/C=C/c3ccccc3Cl)ccc2n1	-2%	.	.	.	.	11%
CCCCN1CCc2[nH]c(=S)[nH]c(=O)c2C1	0.71µM*[quencher]	-6	-4%	-5%	-13%[10 µM]	-22%[53 µM]
Cc1ccc(CSC(Nc2ccc(F)cc2)=C(C#N)C#N)cc1	0%	0	6.3µM*	-2%	-30%[10 µM]	4%
N#C/C(=C/c1ccc(Sc2nc3ccccc3[nH]2)o1)c1ccccc1F	-1%	-6	11µM*	?	-34%	-2%
Cc1ccc2nc(-c3cccc(S(=O)(=O)N(C)C)c3)cn2c1	-2%	-32*	-16%	9%	-38%	8%
CCOC(=O)c1c2ccc(OCC(=O)N/N=C/c3ccc(Cl)cc3)cc2n2ccccc12	-4%	-12	8%	-2%	-15%	2%
COc1ccc2sc(C)[n+](C)c2c1	-1%	0	-21%	20µM*	11µM*	-5%
O=C(O)CCC(=O)N1CCCC1C(=O)O (centres undefined)	0%	.	.	1%	.	0%
O=S(=O)(Nc1cccc(-c2ccc(N3CCCCC3)nn2)c1)c1ccc(F)cc1F	-7%	.	.	.	.	3%
Cc1ccc(-n2c(CNc3ccc(F)cc3)nnc2SCC(N)=O)cc1	-3%	2	22µM*	2%	-35%	2%
CCc1nnc(SCc2cccc(Cl)c2)c2cc3sccc3n12	25µM*[quencher]	.	.	.	.	-15%
CC(C)c1onc(-c2c(Cl)cccc2Cl)c1COc1ccc(/C=C/c2cccc(C(=O)O)c2)c(Cl)c1	-6%	12	.	.	.	?
Cc1ccc(S(=O)(=O)N2CCCc3cc(NC(=O)c4ccccc4Cl)ccc32)cc1	-1%	.	.	.	.	-3%
Cc1sc2ncnc(NCCc3ccc(S(N)(=O)=O)cc3)c2c1C	-1%	0	0.71µM*	3%	-11%	-2%
CCCCn1c(CN2CCN(c3cccc(Cl)c3)CC2)nc2c1c(=O)n(C)c(=O)n2C	0%	0	-14%	?	-5%[0.074 µM]	-30%
CN1C(=O)N(C)C2=NNC=NC2(O)C1=O (centres undefined)	-1%	-46*	.	?	-21%	11%
Cc1oc2c(c1C(=O)NCc1cccnc1)C(=O)c1ccccc1C2=O	0%	-26	3.5µM*	?	-97%[10 µM]	1%
SMILES	TexasRed fluor	FBPA coupling cs	HTT aggregate	KDM4E inh	HTT cytoprotect	TRb SRC2 PPI
CCCC(=O)NC(c1cccs1)c1cc([N+](=O)[O-])c2cccnc2c1O (centres undefined)	-3%	-32*	11µM*	10µM*	8%[10 µM]	-7%
Cc1cc(C(=O)N/N=C/c2cc(Br)cc(Br)c2OC(=O)c2cccc(F)c2)n[nH]1	-1%	0	-4%[9.22 µM]	11%	14%[10 µM]	-4%
COc1ccc(CNc2ccnc(-c3cccnc3)n2)c(OC)c1	.	-1	.	.	-36%	.
COC(=O)C1(C)C=C2C(=C(c3ccccc3)C(=O)C2C)CN1 (centres undefined)	-2%	-5	.	-21%	-37%	4%
O=C(CNC(=O)c1ccncc1)N/N=C/c1cc(Br)ccc1O	-1%	3	?	-2%	-41%[10 µM]	5%
CCC1CN(C(=O)N2CCC(C(=O)NCc3cc(OC)ccc3OC)CC2)c2ccccc2O1 (centres undefined)	3%	.	.	.	.	-6%
O=S(=O)(O)c1ccc(N=Nc2c(O)ccc3cc(S(=O)(=O)O)ccc23)cc1	?	.	.	.	.	17%[201 µM]
O=C1c2ccccc2-c2n[nH]c(=O)c3ccc(N4CCCCC4)c1c23	-9%	-4	20µM*	2%	-133%	5%
O=[N+]([O-])C1=CC=C2C(=NC3(CCCCC3)N2O)C1=NC1CCCCC1	2%	-21	6%	2%	-40%	-15%
Cc1cc(/C=N/n2c(COc3ccccc3)nc3ccccc3c2=O)c(O)c([N+](=O)[O-])c1	-7%	0	10µM*	?	41%[10 µM]	9%
CC(C)NC(=O)c1sc2nc3c(c(-c4cccs4)c2c1N)CN(C)CC3	-3%	1	14%	-30%	-3%	-2%
CCOC(=O)c1ccc(S(=O)(=O)Nc2nc3cc(S(=O)(=O)NC4=NCCCCC4)ccc3s2)cc1	0%	15	-19%	-23%	18µM*	-2%
Cc1nnc(N/N=C/c2ccc(-c3ccccc3F)o2)n1N	1%	-21	-15%	?	-60%	1%
N#C/C(=C\c1ccc(N2CCOCC2)o1)C(=O)NCCc1ccccc1	-1%	3	4%[9.22 µM]	40µM*	10%[10 µM]	-9%
CCCCCCCC[Si](Cl)(Cl)Cl	1%[201 µM]	.	.	.	.	1%[201 µM]
O=S(=O)(Nc1cc(O)cc2cccnc12)c1ccc(Br)s1	-5%	-68*	.	.	.	-20%
COc1ccc(NS(=O)(=O)c2cccc(C(=O)N/N=C(\C)c3ccc(-n4ccnc4)cc3)c2)cc1	-3%	-46*	6%	?	-2%	-23%
CC[C@@H]1/C=C(\C)C[C@H](C)C[C@H](OC)[C@H]2O[C@@](O)(C(=O)C(=O)N3CCCC[C@H]3C(=O)O[C@H](/C(C)=C/[C@@H]3CC[C@H](Cl)[C@H](OC)C3)[C@H](C)[C@@H](O)CC1=O)[C@H](C)C[C@@H]2OC	.	.	-8%	.	7%	.
COc1ccc2c(c1)-c1nc(/N=C/c3c(O)ccc4ccccc34)sc1CC2	?	-38*	-5%	?	-8%[10 µM]	?
CC(C)Nc1ncnc2c1cnn2Cc1ccc(Cl)cc1	.	2	.	.	.	.
